# PubChem BioAssay (Tox21)
# Inconclusive results are not listed. Active and inactive are the calls of the source. Calls follow the shape of the dose curve; as a rule, active = well fitted cell-killing curve with a large enough effect in the repeat runs; inconclusive = weak or mixed curves, or effect the other way; inactive = flat fitted curve, though single readings scatter.
# Experiment: Caspase-3/7 induction in HepG2 cells by small molecules, qHTS cell viability counter screen (AID 1346981); also: nearly all actives have a fitted effect of over 30% in size
# Conditions: CellTiter-Fluor fluorescence, 17 h; series mostly up to 92.4 µM; activity change, negative = cytotoxicity: at the top concentration
# Source text: U.S. Tox21 Program National Center for Advancing Translational Sciences [NCATS] NIH Chemical Genomics Center [NCGC] U.S. Environmental Protection Agency [EPA] National Institutes of Environmental Health Sciences [NIEHS] National Toxicology Program [NTP] U.S. Food and Drug Administration [FDA] Tox21 Assay Overview: Apoptosis is a process of programmed cell death and plays a central role in the development of multicellular organisms. It is a highly regulated process and induces cell death by activating caspases, which are the members of cysteine aspartic acid-specific protease (caspase) family. Caspases involved in apoptosis are classified by their mechanism of action as initiator caspases (caspase-2, -8, -9 and -10) and executioner caspases (caspase-3, -6, and -7). Inhibition of apoptosis results in number of cancers, autoimmune diseases, inflammatory diseases and viral infection. To identify small molecule compounds that induce apoptosis, a homogeneous, luminescent Caspase-Glo 3/7 assay was used. Wild type HepG2 cells were used to screen Tox21 libraries for identifying caspase-3/7 activity inducers. Also cytotoxicity of the compounds was tested in parallel by measuring the cell viability using CellTiter-Fluor assay system in the same wells.
# Tox21 Assay Protocol Summary: HepG2 cells were dispensed at 2,000 per well in 5uL of culture medium into white solid bottom 1536-well plates (Corning Life Sciences, Corning, NY) using a Multidrop Combi (Thermo Scientific, Waltham, MA) dispenser. The assay plates were incubated at 37 C and 5% CO2 for 5hr, and then 23nL of compounds dissolved in DMSO and positive control were transferred using a Pintool station ([…], San Diego, CA). The assay plates were incubated at 37C and 5% CO2 for 17hr. For cytotoxicity read, after 16hr incubation at 37C, 1uL CellTiter-Fluor reagent (Promega Corporation, Madison, WI) was added to each well of the assay plates using Flying Reagent Dispenser (FRD, Aurora Discovery, San Diego, CA). After 1hr incubation at 37C and 5% CO2, the fluorescence signal was quantified using a ViewLux plate reader (PerkinElmer, Shelton, CT).
# % is scaled to controls: 0 for no effect and ±100 for the full control effect.
row,SMILES,"activity change, negative = cytotoxicity"
1,Nc1ccc(C(=O)NCC(=O)O)cc1,3.02% [at 42.5 µM] (inactive)
2,CCCCCCCC(=O)N(C)C,0.143% (inactive)
3,Cc1cc(C)c(N)c(Cl)c1,-0.266% (inactive)
4,O=C(O)CCC(=O)Nc1ccc(S(=O)(=O)Nc2nccs2)cc1,8.38% [at 42.5 µM] (inactive)
5,CC(C)OCCO,-1.39% (inactive)
6,CN(C)c1ccncc1,0.35% (inactive)
7,O=C(O)/C=C(\CC(=O)O)C(=O)O,3.56% [at 42.5 µM] (inactive)
8,C[C@@H]1NC(=O)[C@@H](N)CNC(=O)[C@H](C2CCNC(N)=N2)NC(=O)/C(=C/NC(N)=O)NC(=O)[C@H](CNC(=O)C[C@@H](N)CCCN)NC1=O (stereo not given in full),-0.309% [at 0.349 µM] (inactive)
9,C=CCCCCCCCCCCCCCC,-0.984% [at 19 µM] (inactive)
10,CCCC[O][Al]([O]CCCC)[O]CCCC,-0.414% (inactive)
11,C=C(C)C(=O)OCCCC,-1.04% (inactive)
12,CCC(C)c1nccnc1OC (stereo not given),0.351% (inactive)
13,CC1(C)S[C@@H]2[C@H](NC(=O)Cc3ccccc3)C(=O)N2[C@H]1C(=O)O (tested in a mixture with another compound),6.41% [at 42.5 µM] (inactive)
14,CCCCS,0.151% (inactive)
15,O=C(CCBr)N1CCN(C(=O)CCBr)CC1,1.57% [at 42.5 µM] (inactive)
16,O=CN1CCCCC1,-4.14% (inactive)
17,NCC1CCC(C(=O)Oc2ccc(CCC(=O)O)cc2)CC1 (stereo not given),9.61% [at 42.5 µM] (inactive)
18,CC(=O)SC[C@@H](C)C(=O)N1CCC[C@H]1C(=O)N[C@@H](Cc1ccccc1)C(=O)O,3.22% [at 42.5 µM] (inactive)
19,CC[C@@]1(c2ccccc2)NC(=O)N(C)C1=O,7.22% [at 42.5 µM] (inactive)
20,c1coc(Cn2cccc2)c1,1.84% (inactive)

row,SMILES,"activity change, negative = cytotoxicity"
1,O=C(c1ccccc1)c1cccc(O)c1,1.52% (inactive)
2,CC(=O)/C=C/C=C1/C2CCC(C2)C1(C)C (stereo not given),-0.61% [at 42.5 µM] (inactive)
3,CCCCCCC(O)CO (stereo not given),1.92% (inactive)
4,O=Cc1ccc(C(=O)O)cc1,-1.31% (inactive)
5,CC(C)c1cc(C(C)C)cc(C(C)C)c1,3.73% (inactive)
6,CC(=O)c1ccc(O)c(C(N)=O)c1,4.11% [at 42.5 µM] (inactive)
7,C=C(C)C(=O)OCCOC1CC2CC1C1C=CCC21 (stereo not given),3.58% (inactive)
8,O=S(=O)(O)c1cc(I)c(O)c2ncccc12,0.48% [at 42.5 µM] (inactive)
9,C=CC(C)(CCC=C(C)C)OC(=O)C(C)C (stereo not given),-0.219% (inactive)
10,CC(=O)Nc1ccc(S(=O)(=O)Nc2cc(C)on2)cc1,9.33% [at 42.5 µM] (inactive)
11,c1cc2ccc3ccc4ccc5cccc6c(c1)c2c3c4c56,-2.99% [at 3.27 µM] (inactive)
12,C[C@H]1COc2c(C3(N)CC3)c(F)cc3c(=O)c(C(=O)O)cn1c23,8.91% [at 42.5 µM] (inactive)
13,CCCC(=O)OC,6.56% (inactive)
14,CC(=O)SCC(CC(=O)c1ccc(C)cc1)C(=O)O (stereo not given),9.07% [at 42.5 µM] (inactive)
15,CCOc1ccccc1OCCN[C@H](C)Cc1ccc(OC)c(S(N)(=O)=O)c1,3.48% [at 42.5 µM] (inactive)
16,Cc1cccc(N)n1,1.8% (inactive)
17,CSC(=O)c1cccc2nnsc12,6.18% (inactive)
18,COC(=O)c1cc(Cl)c(NC(C)=O)cc1OC,4.65% [at 42.5 µM] (inactive)
19,N#Cc1ccccc1C#N,-6.76% (inactive)
20,Nc1nc(Cl)cc(Cl)n1,3.39% (inactive)
